From the supplement of paper PMC10849652 come the findings set out here.

Targets with a hit are over-represented here; the source holds about 7,900 in all. About 0.6% of all pairs of compound and target were hits. Unmarked numbers belong to inactive results.

Sequence of UniProt Q9BUV8 (Q9BUV8 whole entry, looked up): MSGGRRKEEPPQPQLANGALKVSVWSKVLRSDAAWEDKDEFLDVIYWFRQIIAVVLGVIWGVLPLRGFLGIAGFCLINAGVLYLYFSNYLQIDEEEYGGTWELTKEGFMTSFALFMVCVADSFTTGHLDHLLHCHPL
Sequence of UniProt Q7L4I2 (Q7L4I2 whole entry, looked up): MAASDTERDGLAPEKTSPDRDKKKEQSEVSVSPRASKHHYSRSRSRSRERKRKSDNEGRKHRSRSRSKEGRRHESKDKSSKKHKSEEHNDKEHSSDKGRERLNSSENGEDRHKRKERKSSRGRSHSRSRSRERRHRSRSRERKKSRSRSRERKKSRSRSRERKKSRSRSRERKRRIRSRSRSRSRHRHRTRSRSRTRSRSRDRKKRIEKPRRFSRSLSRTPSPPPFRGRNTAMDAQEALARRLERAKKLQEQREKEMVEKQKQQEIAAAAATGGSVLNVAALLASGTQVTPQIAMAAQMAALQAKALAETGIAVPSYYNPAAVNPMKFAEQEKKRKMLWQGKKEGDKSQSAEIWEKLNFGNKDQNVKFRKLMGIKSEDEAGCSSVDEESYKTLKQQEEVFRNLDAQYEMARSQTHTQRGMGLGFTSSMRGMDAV
Sequence of UniProt O00584 (O00584 whole entry, looked up): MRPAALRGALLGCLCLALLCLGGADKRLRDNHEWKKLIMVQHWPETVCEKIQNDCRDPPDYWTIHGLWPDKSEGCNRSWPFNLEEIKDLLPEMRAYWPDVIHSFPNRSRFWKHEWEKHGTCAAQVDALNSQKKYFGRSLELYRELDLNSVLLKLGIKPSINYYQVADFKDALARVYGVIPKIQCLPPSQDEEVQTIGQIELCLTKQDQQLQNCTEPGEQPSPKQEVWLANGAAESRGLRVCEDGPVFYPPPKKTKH
Sequence of UniProt O15027 (O15027 whole entry, looked up): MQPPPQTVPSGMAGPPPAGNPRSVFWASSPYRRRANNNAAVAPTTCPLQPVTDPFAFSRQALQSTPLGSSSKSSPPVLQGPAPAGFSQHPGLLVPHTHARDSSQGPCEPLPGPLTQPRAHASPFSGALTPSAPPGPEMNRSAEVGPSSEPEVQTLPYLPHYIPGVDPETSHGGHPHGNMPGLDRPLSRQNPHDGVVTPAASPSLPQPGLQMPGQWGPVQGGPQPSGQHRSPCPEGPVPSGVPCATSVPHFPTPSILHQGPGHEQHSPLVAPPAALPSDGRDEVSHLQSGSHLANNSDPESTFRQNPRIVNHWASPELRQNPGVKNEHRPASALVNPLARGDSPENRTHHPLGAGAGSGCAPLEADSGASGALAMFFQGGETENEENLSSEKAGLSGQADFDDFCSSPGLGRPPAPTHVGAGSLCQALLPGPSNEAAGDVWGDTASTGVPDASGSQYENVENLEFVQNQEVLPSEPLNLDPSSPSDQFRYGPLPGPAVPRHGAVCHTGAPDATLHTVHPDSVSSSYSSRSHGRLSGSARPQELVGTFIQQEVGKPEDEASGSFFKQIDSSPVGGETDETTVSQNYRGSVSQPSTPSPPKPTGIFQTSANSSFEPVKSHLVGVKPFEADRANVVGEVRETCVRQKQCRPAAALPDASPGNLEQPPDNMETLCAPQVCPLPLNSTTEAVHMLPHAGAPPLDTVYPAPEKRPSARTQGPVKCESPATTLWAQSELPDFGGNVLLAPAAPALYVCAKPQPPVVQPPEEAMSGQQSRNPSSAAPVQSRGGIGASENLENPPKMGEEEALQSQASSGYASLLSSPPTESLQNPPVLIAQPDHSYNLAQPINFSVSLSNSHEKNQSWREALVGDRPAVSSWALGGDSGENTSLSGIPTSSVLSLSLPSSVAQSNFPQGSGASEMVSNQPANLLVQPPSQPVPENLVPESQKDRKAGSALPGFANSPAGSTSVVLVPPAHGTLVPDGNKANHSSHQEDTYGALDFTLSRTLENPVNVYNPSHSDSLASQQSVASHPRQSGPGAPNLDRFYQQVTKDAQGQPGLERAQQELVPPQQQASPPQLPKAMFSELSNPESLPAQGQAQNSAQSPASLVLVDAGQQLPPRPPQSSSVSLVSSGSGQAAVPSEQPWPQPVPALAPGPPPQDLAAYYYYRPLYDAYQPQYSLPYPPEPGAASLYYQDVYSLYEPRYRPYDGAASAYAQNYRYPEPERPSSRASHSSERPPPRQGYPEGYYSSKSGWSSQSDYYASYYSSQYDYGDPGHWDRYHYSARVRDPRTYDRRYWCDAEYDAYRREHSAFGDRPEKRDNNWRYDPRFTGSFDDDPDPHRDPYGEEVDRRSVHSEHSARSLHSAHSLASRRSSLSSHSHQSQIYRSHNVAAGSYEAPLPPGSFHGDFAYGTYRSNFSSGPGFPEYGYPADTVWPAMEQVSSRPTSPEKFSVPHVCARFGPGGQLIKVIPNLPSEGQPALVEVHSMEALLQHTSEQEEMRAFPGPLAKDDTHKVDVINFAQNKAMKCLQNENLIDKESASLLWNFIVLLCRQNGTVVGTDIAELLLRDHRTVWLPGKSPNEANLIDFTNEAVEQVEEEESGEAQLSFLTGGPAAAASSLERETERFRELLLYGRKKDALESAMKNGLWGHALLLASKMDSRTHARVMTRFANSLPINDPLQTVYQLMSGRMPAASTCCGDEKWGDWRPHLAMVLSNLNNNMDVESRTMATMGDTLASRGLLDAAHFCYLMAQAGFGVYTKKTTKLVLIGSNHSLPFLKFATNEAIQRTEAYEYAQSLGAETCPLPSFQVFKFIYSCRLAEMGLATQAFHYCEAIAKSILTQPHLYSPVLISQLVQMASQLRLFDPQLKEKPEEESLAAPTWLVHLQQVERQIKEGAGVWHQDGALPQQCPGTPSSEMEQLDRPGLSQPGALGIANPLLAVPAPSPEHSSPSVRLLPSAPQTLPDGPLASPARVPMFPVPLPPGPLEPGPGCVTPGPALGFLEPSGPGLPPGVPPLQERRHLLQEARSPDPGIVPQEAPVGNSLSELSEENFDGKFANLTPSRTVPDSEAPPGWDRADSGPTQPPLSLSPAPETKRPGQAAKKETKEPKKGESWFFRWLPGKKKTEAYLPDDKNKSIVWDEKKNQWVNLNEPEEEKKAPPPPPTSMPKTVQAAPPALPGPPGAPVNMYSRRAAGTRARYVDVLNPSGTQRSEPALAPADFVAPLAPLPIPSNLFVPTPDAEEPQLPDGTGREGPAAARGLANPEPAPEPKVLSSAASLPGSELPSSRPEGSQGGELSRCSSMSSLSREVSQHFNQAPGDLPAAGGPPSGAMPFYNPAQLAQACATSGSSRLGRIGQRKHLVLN
Sequence of UniProt Q9Y6Y8 (Q9Y6Y8 whole entry, looked up): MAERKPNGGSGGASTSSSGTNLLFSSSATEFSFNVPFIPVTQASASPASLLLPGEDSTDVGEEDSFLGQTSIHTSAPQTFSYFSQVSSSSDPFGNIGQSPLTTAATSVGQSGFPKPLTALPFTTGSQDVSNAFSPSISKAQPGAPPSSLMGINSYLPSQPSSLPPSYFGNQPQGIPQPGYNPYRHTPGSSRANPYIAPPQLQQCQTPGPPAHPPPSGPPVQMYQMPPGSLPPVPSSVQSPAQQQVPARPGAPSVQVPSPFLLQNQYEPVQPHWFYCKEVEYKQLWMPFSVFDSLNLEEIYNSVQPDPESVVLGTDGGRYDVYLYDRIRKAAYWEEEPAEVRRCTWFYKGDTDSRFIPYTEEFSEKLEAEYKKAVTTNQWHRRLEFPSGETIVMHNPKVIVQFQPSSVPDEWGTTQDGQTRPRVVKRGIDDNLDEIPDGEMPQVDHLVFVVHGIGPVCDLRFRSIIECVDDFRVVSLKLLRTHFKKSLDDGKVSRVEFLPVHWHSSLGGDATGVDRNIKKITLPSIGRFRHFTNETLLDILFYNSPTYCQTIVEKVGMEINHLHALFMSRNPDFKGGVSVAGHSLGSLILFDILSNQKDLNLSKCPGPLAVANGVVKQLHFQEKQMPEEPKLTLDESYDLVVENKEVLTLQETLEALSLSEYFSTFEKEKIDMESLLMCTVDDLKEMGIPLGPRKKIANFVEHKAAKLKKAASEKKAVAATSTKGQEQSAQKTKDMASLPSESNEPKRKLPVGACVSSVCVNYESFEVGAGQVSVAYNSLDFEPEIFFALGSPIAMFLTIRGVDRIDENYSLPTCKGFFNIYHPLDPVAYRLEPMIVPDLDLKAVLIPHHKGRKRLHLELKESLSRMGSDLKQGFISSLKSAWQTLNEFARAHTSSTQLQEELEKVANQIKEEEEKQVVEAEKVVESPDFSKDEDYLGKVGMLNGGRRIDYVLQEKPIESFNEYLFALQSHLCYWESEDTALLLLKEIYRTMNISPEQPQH
Sequence of UniProt O43818 (O43818 whole entry, looked up): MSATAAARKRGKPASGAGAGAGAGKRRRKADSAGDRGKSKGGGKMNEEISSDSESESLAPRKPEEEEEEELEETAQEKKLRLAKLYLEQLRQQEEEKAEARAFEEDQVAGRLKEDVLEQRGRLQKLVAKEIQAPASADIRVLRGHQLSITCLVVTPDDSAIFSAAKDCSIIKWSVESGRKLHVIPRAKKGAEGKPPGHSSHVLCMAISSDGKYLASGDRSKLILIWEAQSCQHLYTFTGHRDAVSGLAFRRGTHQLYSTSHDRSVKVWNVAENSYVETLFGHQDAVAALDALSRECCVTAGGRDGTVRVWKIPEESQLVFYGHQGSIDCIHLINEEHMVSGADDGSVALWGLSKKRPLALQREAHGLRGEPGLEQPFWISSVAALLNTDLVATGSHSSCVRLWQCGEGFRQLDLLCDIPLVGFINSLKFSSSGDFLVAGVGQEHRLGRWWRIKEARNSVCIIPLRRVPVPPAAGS
Sequence of UniProt Q5RL73 (Q5RL73 whole entry, looked up): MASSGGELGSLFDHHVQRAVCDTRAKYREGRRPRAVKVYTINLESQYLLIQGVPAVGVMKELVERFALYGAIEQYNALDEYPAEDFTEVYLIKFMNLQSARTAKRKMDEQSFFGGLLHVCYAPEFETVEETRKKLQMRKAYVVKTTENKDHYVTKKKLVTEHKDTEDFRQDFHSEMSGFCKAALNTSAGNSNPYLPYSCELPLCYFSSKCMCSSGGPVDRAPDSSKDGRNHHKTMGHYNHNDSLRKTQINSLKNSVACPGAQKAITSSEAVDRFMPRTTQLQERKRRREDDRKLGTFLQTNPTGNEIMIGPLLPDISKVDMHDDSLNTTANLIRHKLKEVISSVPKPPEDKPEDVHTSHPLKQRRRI

Compound in one assay: CC1=C(C(CC(=O)N1)C2=CC=C(C=C2)C(F)(F)F)C(=O)NC3=C(C=C4C(=C3)C=NN4)F
Kind of assay: log2 fold change, soluble protein after heating vs DMSO (PISA); higher = thermal stabilisation; K562 cells, 10 uM, 30 min; active = over 0.2 and 3.5 SD of the protein, either way, in both replicates (recomputed). The gist of the method:
(§1)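 Soluble protein was quantified by TMTpro 16plex LC-MS/MS after channel sums were equalised. It was obtained as the supernatant after 21,000xg for 90 min from pooled aliquots of K562 cells (2×10^6 cells/mL, 10 μM compound, 30 min) heated for 3 min across 48°C-58°C and extracted in PBS with 0.5% NP-40 at 4°C. Thermal stability values are relative to control samples and come from duplicates. They are given as log2 fold changes.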
For the target RPS3 (UniProt P23396), the log2 fold change is 0.031.
On to SDHC (UniProt Q99643), for which the log2 fold change is 0.193.
For the target REL (UniProt Q04864), the log2 fold change was -0.039.
As to SERINC1 (UniProt Q9NRX5), the log2 fold change is 0.038.
For the target RPS9 (UniProt P46781), the log2 fold change is 0.005.
Consider RPS27A (UniProt P62979), for which the log2 fold change is 0.157.
On to RPS18 (UniProt P62269), for which the log2 fold change is 0.063.
In the case of RBM33 (UniProt Q96EV2), the log2 fold change was 0.001.
On to SEC23IP (UniProt Q9Y6Y8), for which the log2 fold change was 0.059.
Take RRAGB (UniProt Q5VZM2): the log2 fold change was -0.016.
On the same count and under the same terms, then RPS16 (UniProt P62249), with 0.057; and RPS4X (UniProt P62701), with 0.048; and RABGGTA (UniProt Q92696), with 0.
As to RSL1D1 (UniProt O76021), the log2 fold change was -0.072.
As for ROR2 (UniProt Q01974), the log2 fold change was -0.059.
In the case of SEC16A isoform 5 (UniProt O15027), the log2 fold change was -0.027.
Same read-out and setting: with RETSAT (UniProt Q6NUM9) the figure was -0.037; with RAB5C isoform 2 (UniProt P51148), 0.028.
RSF1 (UniProt Q96T23): the log2 fold change is 0.028.
As to SCAMP2 (UniProt H3BUB6), the log2 fold change is 0.111.
For RSRC2 (UniProt Q7L4I2), the log2 fold change is 0.028.
With RAB5IF isoform 5 (UniProt Q9BUV8), the log2 fold change was -0.12.
For the target RGS10 (UniProt O43665), the log2 fold change was -0.008.
For the target ROCK1 (UniProt Q13464), the log2 fold change is 0.249 (active).
Same read-out and setting: with SCYL3 isoform 2 (UniProt Q8IZE3) the figure was 0.013; with SCAF11 (UniProt Q99590), -0.036; with RCC1 isoform 2 (UniProt P18754), -0.08.
Regarding RPS6KA2 isoform 2 (UniProt Q15349), the log2 fold change was 0.016.
As to RNASET2 (UniProt O00584), the log2 fold change is 0.045.
As for RBM48 isoform 2 (UniProt Q5RL73), the log2 fold change was -0.099.
On the same count and under the same terms, then RPS3A (UniProt P61247), with 0.03; and RRP9 (UniProt O43818), with 0.136; and SASH1 (UniProt O94885), with -0.077.
As for RIPK1 (UniProt Q13546), the log2 fold change is -0.014.

Compound in a further assay: CC1=C(C2=C(C=C1)C(=O)C3=CC=CC=C3N2CCCN)C
The assay is described as above. The procedure, abridged:
as §1
Take RPS3 (UniProt P23396): the log2 fold change was -0.497 (active).
Turning to SDHC (UniProt Q99643), the log2 fold change is 0.108.
Consider REL (UniProt Q04864), for which the log2 fold change was 0.005.
In the case of SERINC1 (UniProt Q9NRX5), the log2 fold change is 0.
As to RPS9 (UniProt P46781), the log2 fold change was -0.585 (active).
Consider RPS27A (UniProt P62979), for which the log2 fold change was -0.557 (active).
In the case of RPS18 (UniProt P62269), the log2 fold change is -0.531 (active).
On the same count and under the same terms, with RBM33 (UniProt Q96EV2) the figure was -0.282 (active); with SEC23IP (UniProt Q9Y6Y8), -0.011; with RRAGB (UniProt Q5VZM2), 0.026.
For the target RPS16 (UniProt P62249), the log2 fold change is -0.6 (active).
Still for that read-out and setting: then RPS4X (UniProt P62701), with -0.679 (active); and RABGGTA (UniProt Q92696), with 0.046; and RSL1D1 (UniProt O76021), with -0.299.
On to ROR2 (UniProt Q01974), for which the log2 fold change is 0.115.
On the same count and under the same terms, with SEC16A isoform 5 (UniProt O15027) the figure was 0.025; with RETSAT (UniProt Q6NUM9), 0.059.
Take RAB5C isoform 2 (UniProt P51148): the log2 fold change was -0.032.
On to RSF1 (UniProt Q96T23), for which the log2 fold change was -1.48 (active).
Take SCAMP2 (UniProt H3BUB6): the log2 fold change is 0.059.
With RSRC2 (UniProt Q7L4I2), the log2 fold change is 0.016.
Take RAB5IF isoform 5 (UniProt Q9BUV8): the log2 fold change is -0.036.
Turning to RGS10 (UniProt O43665), the log2 fold change is 0.015.
The same measure, in the same setting: then ROCK1 (UniProt Q13464), with -0.013; and SCYL3 isoform 2 (UniProt Q8IZE3), with -0.146.
For SCAF11 (UniProt Q99590), the log2 fold change is 0.112.
Same read-out and setting: then RCC1 isoform 2 (UniProt P18754), with -0.899 (active); and RPS6KA2 isoform 2 (UniProt Q15349), with 0.006.
As to RNASET2 (UniProt O00584), the log2 fold change was -0.061.
Regarding RBM48 isoform 2 (UniProt Q5RL73), the log2 fold change is -0.151.
Consider RPS3A (UniProt P61247), for which the log2 fold change was -0.565 (active).
Turning to RRP9 (UniProt O43818), the log2 fold change is -0.432 (active).
For the target SASH1 (UniProt O94885), the log2 fold change was 0.07.
With RIPK1 (UniProt Q13546), the log2 fold change was 0.056.
